Hits are enriched below; roughly 2% of the tested compounds scored in any of these assays.
APOBEC3A inh: APOBEC3A ssDNA deaminase inhibitors, primary screen, selectivity assay for APOBEC3G inhibitor project, biochemical, FAM/TAMRA oligo cleavage fluorescence; inhibition, % at 20 µM; 330,000 compounds, 0.41% hits; recombinant A3A, FAM/TAMRA ssDNA deamination fluorescence; DNA dC->dU-editing enzyme APOBEC-3A (Homo sapiens), P31941;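 active means at least 40% inhibition at 20 µM here, with at most 30% in a related deaminase screen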;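 further: plate controls were A3A with DMSO for no effect and wells lacking A3A enzyme for full effect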
NPR2 activator: human GC-B receptor activators, primary screen, HEK293 GC-B cells, cGMP TR-FRET, EC30 CNP; 370,000 compounds, 0.11% hits; activation, % at 10 µM; 0% at EC30 CNP, 100% saturating CNP;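 active means activation at 10 µM reaching about 35% in either raw or pattern-adjusted values, limit read from the data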
Neddyl block: inhibitors of cullin neddylation, primary screen, biochemical, TR-FRET, uHTS, NAE and Ubc12. inhibition, % at 25 µM. 360,000 compounds, 0.58% hits; in the data active means inhibition above about 36%
PfG6PD inh: PfG6PD enzyme inhibitors, primary screen, biochemical, fluorescence intensity, uHTS; PfGluPho enzyme, NADPH resazurin-diaphorase fluorescence; inhibition, % at 20 µM; 350,000 compounds, 0.78% hits;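 active means inhibition reaching at least a set limit at 20 µM in the primary screen, cut at about 59% in these data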;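 further: 0% = DMSO wells with substrate and 100% = DMSO wells lacking glucose-6-phosphate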
NPR1 activator: GC-A stimulated cGMP production enhancers – HEK293 GC-A cells, cGMP TR-FRET, EC30 ANP, primary screen | 0% at EC30 ANP, 100% saturating ANP | AID 1671463, 2021 | Atrial natriuretic peptide receptor 1 (Homo sapiens), P16066 | 370,000 compounds, 0.14% hits | activation, % at 10 µM; in the data active means activation above about 40%
Target sequence (P16066 whole entry, looked up): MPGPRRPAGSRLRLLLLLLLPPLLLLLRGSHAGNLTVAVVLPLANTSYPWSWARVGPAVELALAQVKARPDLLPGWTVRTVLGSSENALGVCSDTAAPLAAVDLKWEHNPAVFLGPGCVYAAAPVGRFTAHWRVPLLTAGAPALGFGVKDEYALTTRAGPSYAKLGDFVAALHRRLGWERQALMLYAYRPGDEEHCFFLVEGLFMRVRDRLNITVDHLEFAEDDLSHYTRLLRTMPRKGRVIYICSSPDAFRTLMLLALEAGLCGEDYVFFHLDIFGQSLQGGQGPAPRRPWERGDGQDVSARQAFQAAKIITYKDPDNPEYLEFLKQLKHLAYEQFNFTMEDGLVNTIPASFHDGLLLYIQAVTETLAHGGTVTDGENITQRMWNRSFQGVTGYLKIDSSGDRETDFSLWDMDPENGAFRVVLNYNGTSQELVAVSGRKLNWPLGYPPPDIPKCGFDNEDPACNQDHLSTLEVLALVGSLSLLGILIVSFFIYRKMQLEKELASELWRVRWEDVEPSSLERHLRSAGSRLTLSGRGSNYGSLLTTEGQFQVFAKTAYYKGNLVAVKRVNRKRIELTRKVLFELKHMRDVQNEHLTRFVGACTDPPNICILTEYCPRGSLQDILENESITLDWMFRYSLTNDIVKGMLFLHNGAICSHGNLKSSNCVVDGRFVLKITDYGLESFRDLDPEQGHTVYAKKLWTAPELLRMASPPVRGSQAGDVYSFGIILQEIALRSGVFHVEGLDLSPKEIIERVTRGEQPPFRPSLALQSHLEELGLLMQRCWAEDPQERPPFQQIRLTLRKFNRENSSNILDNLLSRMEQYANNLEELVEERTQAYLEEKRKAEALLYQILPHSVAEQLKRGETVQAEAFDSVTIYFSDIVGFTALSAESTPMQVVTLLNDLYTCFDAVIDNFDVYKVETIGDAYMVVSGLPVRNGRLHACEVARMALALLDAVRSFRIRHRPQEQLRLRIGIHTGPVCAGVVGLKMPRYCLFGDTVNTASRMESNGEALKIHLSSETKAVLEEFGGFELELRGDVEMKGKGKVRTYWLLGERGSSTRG
A3G deaminase: APOBEC3G DNA deaminase inhibitors, primary screen, biochemical, fluorescence, single-stranded DNA substrate, uHTS; DNA dC->dU-editing enzyme APOBEC-3G (Homo sapiens), Q9HC16; recombinant A3G, ssDNA deamination FAM/TAMRA fluorescence; inhibition, % at 20 µM; 330,000 compounds, 0.28% hits;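 active means inhibition of at least 40% at 20 µM, with no more than 30% in the related APOBEC3A deaminase screen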;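 further: plate controls were DMSO wells with A3G for no effect and wells lacking A3G enzyme for full effect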
Neddyl conf: blockade of NEDD8 conjugation to cullin – biochemical, TR-FRET, single concentration, confirmation | shares compounds with Neddyl block | TR-FRET cullin neddylation biochemical assay | calls only at 25 µM | 1,800 compounds, 13% hits | AID 652217, 2013; in the data active means inhibition above about 40%;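 further: neddylation substrate is the cullin 1 ring ligase complex with SKP2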
* marks the source's active call; other numbers are inactive results; i = inactive; · = no result given; + = active, no number.

SMILES	APOBEC3A inh	NPR2 activator	Neddyl block	PfG6PD inh	NPR1 activator	A3G deaminase	Neddyl conf
O=C(N/N=C/c1ccc(OCc2ccccc2)cc1)c1ccncc1	-6	2	-9	-11	-2	-7	·
CCOc1cc(N2CCOCC2)c(OCC)cc1NC(=O)Cc1cccc2ccccc12	2	18	-3	89*	10	1	·
Cc1ccc(-c2cc(C(=O)NCCCN3CCOCC3)c3ccccc3n2)cc1	0	1	53*	9	2	-1	·
COc1cccc(/C=N/Nc2ncnc3c2[nH]c2ccc(C)cc23)c1OC	4	6	81*	3	6	-2	i
S=c1[nH]nc(-c2cc(-c3ccccc3)n[nH]2)n1/N=C/C(Br)=C/c1ccccc1	-5	-7	54*	28	-7	4	·
CS(=O)(=O)Nc1ccccc1C(=O)NCCSc1ccccc1	2	2	42*	-8	-2	-3	i
CC(=O)c1ccc(NC(=O)NC2CCCCN(Cc3cccc(Cl)c3)C2=O)cc1 (stereo unspecified)	·	-7	·	·	-1	·	·
O=S1(=O)c2ccc(Br)cc2OC[C@@H](Cc2ccccc2)N1Cc1cn(Cc2ccc(Cl)cc2)nn1	·	6	·	·	-6	·	·
COc1ccc(-c2cc(NCc3ccccn3)n3ncnc3n2)cc1	-2	5	37*	-1	0	-2	i
Cc1cc(=O)[nH]c(SCC(=O)Nc2cccc(Cl)c2F)n1	·	-2	·	·	0	·	·
Oc1ccc2ccccc2c1/C=N/c1nc2c(s1)CCCC2	-2	0	-6	43	0	17	·
Cc1cc(C)cc(NC(=O)/C=C/c2ccc([N+](=O)[O-])s2)c1	·	1	16	2	-3	·	·
CCn1c(/C=C/Nc2ccccc2)[n+](CC)c2cc(Cl)c(Cl)cc21	30	2	-11	-10	-4	7	·
O=C(CSc1nnnn1-c1ccccc1)N1CCCc2ccccc21	-8	-3	1	2	2	-5	·
O=C(NCCc1ccccc1)OCc1cn(Cc2ccccc2C(F)(F)F)nn1	·	7	·	·	2	·	·
COc1cc2sc(-c3ccc(S(C)(=O)=O)cc3)c(C#CCO)c2cc1OC	-5	-3	50*	-14	3	-11	+
CCN(CC)c1ccc(/C=N\NC(N)=O)cc1	-5	-3	40*	-2	-4	-7	i
O=C(CCc1ccccc1)OCCOC(=O)CCc1ccccc1	-1	-1	3	3	-1	-7	·
O=C1OC(c2ccccc2)=N/C1=C\C=C\c1ccco1	2	3	45*	10	15	-7	i
Cn1cccc1C(=O)N1CCN(S(=O)(=O)c2ccc(C(C)(C)C)cc2)CC1	·	9	·	·	2	·	·
Cc1occc1-c1nnc(SCC(=O)Nc2ccccn2)n1-c1ccccc1	·	-6	·	·	-7	·	·
CCCOc1ccc(-c2cc(C(F)(F)F)c(C#N)c(SCC(=O)O)n2)cc1	13	-2	40*	-10	0	3	i
COc1ccc(CNCC#CC2=CCCCC2)c(OC)c1	·	-2	·	·	-1	·	·
Cc1cc(/C=c2\sc3nc4ccccc4n3c2=O)c(C)n1-c1ccc(C(=O)O)cc1	·	5	40*	47	2	·	·
C[C@@H]1C[C@H](O)CCCCCC(=O)Cc2cc(O)cc(O)c2C(=O)O1	·	11	·	·	6	·	·
SMILES	APOBEC3A inh	NPR2 activator	Neddyl block	PfG6PD inh	NPR1 activator	A3G deaminase	Neddyl conf
O=C(NN1C(=O)c2ccccc2NC1c1cccnc1)c1ccccc1 (stereo unspecified)	-4	7	41*	-10	4	-11	i
CC(C)[C@@H]1NC(=O)[C@H]2C[C@@]3(c4ccccc4)c4ccccc4N[C@H]3N2C1=O	·	3	·	·	4	·	·
COc1ccc(CNC2CCCc3ccccc32)c(OC)c1 (stereo unspecified)	19	-13	-2	-22	-6	-5	·
S=C(Nc1ccccc1)OC1CCC12CCC(c1ccccc1)CC2 (stereo unspecified)	·	7	·	·	4	·	·
COc1ccc(OC)c(NC(=O)Nc2ccc(O)c3ccccc23)c1	-4	-18	40*	39	-22	2	·
COc1ccc(Cl)cc1NC(=O)CN(C)C(C)C(=O)NCC1CCCCC1 (stereo unspecified)	-1	-6	-10	14	-7	-2	·
COc1cc(/C=N/n2nnnc2N)cc(OC)c1OC	-1	0	39*	1	1	-3	i
CCOC(=O)c1cccc(NC(=O)CN(C)S(=O)(=O)c2ccco2)c1	·	-6	·	·	5	·	·
O=C1/C(=N\S(=O)(=O)c2cccs2)C([n+]2ccc(CCCc3ccccc3)cc2)=C([O-])c2ccccc21	2	-8	-16	12	1	-4	·
Cc1nc(Nc2cccc(C(C)O)c2)c2nnn(Cc3ccccc3F)c2n1 (stereo unspecified)	3	-1	40*	1	4	-5	i
NC(=O)c1nsc(C(=O)N(c2ccccc2)C(C(=O)NCC2CCCO2)c2cccs2)c1N (stereo unspecified)	2	·	44*	-16	·	-3	i
COC(=O)COc1cccc(-n2cnnn2)c1	-3	1	-1	-7	3	-4	·
c1ccc2c(-c3cncc4ccccc34)cncc2c1	-2	2	17	15	-11	-8	·
Cc1ccc2[nH]c3c(=O)n(N)c(C)nc3c2c1	-3	-2	41*	7	-3	-2	+
c1ccc(-c2nc3ccccc3[nH]2)cc1	0	-2	16	27	4	-5	·
